From PubChem BioAssay
Most compounds without a hit are left out; they make up all but 11% or so of the library.
GoLoco inh red: RGS12 GoLoco-Gai1 interaction inhibition; P63096; Potency, µM (highest dose often 61.6 µM), for the others: top-dose activity, negative = inhibition, hits mostly inhibitors; AID 880; Gai1:RGS12 GoLoco peptide FP, rhodamine, 10 min; 0.44% of 230,000 active; active = well fitted inhibition curve with a large enough effect, not every such curve was filed as active; inactive = no such curve, though single readings can be large or run the other way; note: potency is the fitted concentration of half-maximal effect; % is set by controls: 0 for no effect and ±100 for the full control effect; nearly all actives have a fitted effect of over 30% in size
HttQ103 aggreg: inhibitors of mutant huntingtin aggregate formation in PC12 cells; PC12 HttQ103-GFP aggregates, Acumen cytometry, 40 h; Potency, µM (highest dose often 46.1 µM), for inactives: top-dose activity change, negative = inhibition, most hits filed as inhibitors; AID 1688; 1.1% of 220,000 active; note: potency is the fitted concentration of half-maximal effect; % is set by controls: 0 for no effect and ±100 for the full control effect; nearly all actives have a fitted effect of over 60% in size
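Huntingtin Q103 exon 1–GFP aggregates in induced PC12 cells (100 nM tebufenozide) were quantified by cytometry from lysates, with compounds dosed in titration.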
ALDH1A1 inh: blocks purified human ALDH1A1 activity; Purified ALDH1A1, NADH fluorescence, propionaldehyde substrate; Potency, µM (titrated, usually from 75.3 µM), without a hit: at the top dose activity, negative = inhibition, most hits filed as inhibitors; 7.3% of 220,000 active; active = well fitted inhibition curve with a large enough effect, not every such curve was filed as active; inconclusive = small, poorly fitted or top-dose-only effect, or another doubt; inactive = no such curve, though single readings can be large or run the other way;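 note: potency is the fitted concentration of half-maximal effect; plate controls were no enzyme wells and a reference inhibitor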
Target sequence (P00352 whole entry, looked up): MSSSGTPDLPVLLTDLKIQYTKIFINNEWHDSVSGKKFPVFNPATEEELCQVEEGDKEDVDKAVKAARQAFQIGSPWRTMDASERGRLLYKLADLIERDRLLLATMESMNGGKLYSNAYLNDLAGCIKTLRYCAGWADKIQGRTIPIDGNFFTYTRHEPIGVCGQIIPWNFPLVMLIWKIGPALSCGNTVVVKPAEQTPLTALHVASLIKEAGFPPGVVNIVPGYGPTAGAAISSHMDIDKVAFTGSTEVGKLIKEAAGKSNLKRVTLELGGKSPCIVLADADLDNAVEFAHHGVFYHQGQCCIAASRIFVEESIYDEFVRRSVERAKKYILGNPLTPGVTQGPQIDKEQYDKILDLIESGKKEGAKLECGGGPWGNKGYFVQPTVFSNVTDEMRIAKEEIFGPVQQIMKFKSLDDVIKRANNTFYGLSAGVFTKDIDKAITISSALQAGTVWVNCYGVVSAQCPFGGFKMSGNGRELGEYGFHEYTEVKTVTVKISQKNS
HTT ATP protect: protects HTT-Q103 PC12 cells, measured by ATP; PC12 HTT-Q103 induced, cytoprotection, ATP luminescence, 40 h; 0.14% of 230,000 active; Potency, µM (titrated, usually from 56.4 µM), inactives show cytoprotection (ATP increase), most hits filed as activators; note: potency is the fitted concentration of half-maximal effect; % of control where 0% means no effect; nearly all actives have a fitted effect of over 45% in size
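Huntington model: PC12 line, ecdysone-inducible HTTQ103 exon1–GFP, tebufenozide 100 nM. Test articles in a dose series. Endpoint luminescence from cellular ATP.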
PNC inhibitor: inhibitors of perinucleolar compartment assembly | PC3M PTB-GFP, PNC prevalence imaging, 16 h; active compounds read low | 3.1% of 140,000 active | activity change (PNC), negative = inhibition, % at 10 µM;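 active = readout at or below -70, meaning at least 70% loss of cells showing the perinucleolar compartment, a nuclear body marking cancer cells; inconclusive = readout between -30 and a set limit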;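 note: plate controls were DMSO wells for no effect and camptothecin positive control wells for full effect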
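Compounds are pinned in duplicate onto adhered PC3M cells stably expressing GFP-tagged PTB and incubated 16 h at 37 C. Cells are then fixed, nuclei stained with Hoechst, and PNC-positive cells counted.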
HPGD block: HPGD (human) dehydrogenase inhibition; P15428; purified HPGD, NADH fluorescence kinetic, PGE2 substrate; Potency, µM, for the others: top-dose activity change, negative = inhibition, hits mostly inhibitors; 4.3% of 150,000 active; active = well fitted inhibition curve with a large enough effect, not every such curve was filed as active; inconclusive = small, poorly fitted or top-dose-only effect, or another doubt; inactive = no such curve, though single readings can be large or run the other way; note: potency is the fitted concentration of half-maximal effect; % is set by controls: 0 for no effect and ±100 for the full control effect
Target sequence (P15428 whole entry, looked up): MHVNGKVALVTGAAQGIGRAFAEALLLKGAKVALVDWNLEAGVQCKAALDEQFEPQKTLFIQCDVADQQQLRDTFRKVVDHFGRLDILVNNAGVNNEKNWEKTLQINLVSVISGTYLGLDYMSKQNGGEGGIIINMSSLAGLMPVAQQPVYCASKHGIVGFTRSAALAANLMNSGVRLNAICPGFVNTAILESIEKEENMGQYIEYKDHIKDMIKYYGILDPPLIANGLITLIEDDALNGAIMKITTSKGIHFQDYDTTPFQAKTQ
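NADH formation kinetics: reaction with 30 uM PGE2 and 1 mM NAD+ (final), 20 nM enzyme, Tris-HCl pH 8 with Tween 20, after 15 min compound preincubation at room temperature. Fluorescence change, last versus first of five reads.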
* marks the source's active call; other numbers are inactive results; u = inconclusive; x = no result shown; [ ] = another dose, or the depositor's remark. Unless noted, calls come from the whole dose curve; as a rule, active = well fitted curve in the direction sought with a large enough effect; inconclusive = small, poorly fitted or top-dose-only effect, or another doubt; inactive = no such curve, though single readings can be large; an effect the other way counts as inactive or inconclusive.

SMILES	GoLoco inh red	HttQ103 aggreg	ALDH1A1 inh	HTT ATP protect	PNC inhibitor	HPGD block
CN(C)c1ccc(/C=N/Nc2ccc(-n3ccnc3)nn2)cc1	-12%	17%	7.9µM*	-29%	10	-9%
CCN(CC(=O)NCc1ccc(F)cc1)Cc1nc2cc(Cl)ccc2c(=O)[nH]1	24%	17%	22µM*	29%	12	32µM*
COc1cccc(OC)c1C(=O)NC(=S)Nc1ccc2oc(=O)ccc2c1	0%	1%	u	1%[1.9 µM]	-23	-8%
CCOc1cccc(C(=O)NC(=S)Nc2cccc(NC(=O)c3ccccc3Cl)c2)c1	5%	3%	1.4µM*	u	30	-27%
Cc1cccc(OCC(=O)Nc2cccc(C(=O)Nc3ccccc3C(=O)O)c2)c1	41%	15%	5.6µM*	8%[10 µM]	-29	u
CCOc1ccc(NC(=O)N2CCC(NC(=O)C(Cc3ccc(OC)c(OC)c3)NC(C)=O)CC2)cc1 (centres undefined)	-4%	-4%	0.056µM*	u	7	3%
CCOC(=O)c1ccccc1NC(=O)c1ccccc1SC	-4%	-14%	14µM*	-32%	-80*	-11%
Oc1ccc(C(=S)N2CCN(Cc3ccccc3)CC2)cc1	-11%	9%[9.22 µM]	x	-6%[10 µM]	x	x
COC(=O)C1=C(C)NC(=O)NC1c1ccsc1 (centres undefined)	4%	3%	-2%	16%	u	-7%
O=C(NCc1ccc2c(c1)OCO2)c1ccc(CS(=O)(=O)c2cccc(C(F)(F)F)c2)o1	3%	u	-9%	12%	-23	-11%
Cc1onc(-c2ccccc2Cl)c1C(=O)NCc1ccccc1	-1%	5%	2%	-4%	-14	-13%
CCNc1nc(NC(C)(C)C)nc(N2CCCC2)n1	-1%	-12%	5%	-7%[10 µM]	-4	-7%
Cn1c(NC2CCCCC2)c(N=O)c(=O)n(C)c1=O	-12%	-25%	4%	17%[10 µM]	x	x
CCOC(=O)c1ccc(NC(=O)c2ccccc2[N+](=O)[O-])cc1	-3%	11%	u	x	17	-5%
CC(=O)NC(c1ccco1)c1ccc2cccnc2c1O (centres undefined)	5%	3.5µM*	-2%	-27%	19	-1%
COc1cc(NC(=O)CSc2nccc(C)n2)c(C)cc1[N+](=O)[O-]	16%	-3%	-9%	-6%[10 µM]	1	-10%
Cc1cc(Cl)ccc1C(=O)C1CCCN(C(=O)c2snnc2C)C1 (centres undefined)	-5%	-5%[9.22 µM]	u	-2%[10 µM]	x	x
O=C(c1noc2c1CCc1ccccc1-2)N1CCc2ccccc2C1	8%	u	u	0%[10 µM]	-9	16µM*
Cc1ccc(Sc2ccc(N)cn2)cc1	4%	13%[9.22 µM]	0%	-2%[10 µM]	x	x
Cc1noc(C)c1-c1ccc2ncnc(NCc3ccccc3)c2c1	1%	x	u	-58%	x	u
COCCN(C(=S)Nc1c(C)cccc1C)C(C)c1cccs1 (centres undefined)	0%	-14%	3%	u	x	x
O=C(/C=C/c1ccccc1Cl)NC(=S)Nc1ccccc1C(=O)NC1CCCCC1	11%	-10%	22µM*	-14%	28	28µM*
O=[N+]([O-])c1cccc(/C=N\N=C2c3ccccc3-c3ccccc32)c1O	157%	-7%	-7%	0%[10 µM]	u	28µM*
C=CCNC(=O)CC1Nc2c3ccccc3nc(=S)n2C1=O (centres undefined)	-2%	18%[9.22 µM]	-1%	15%[10 µM]	x	x
COc1cccc(C2c3c(oc4cc(C)c(C)cc4c3=O)C(=O)N2CCCN(C)C)c1 (centres undefined)	3%	-7%	28µM*	-10%	u	-11%
SMILES	GoLoco inh red	HttQ103 aggreg	ALDH1A1 inh	HTT ATP protect	PNC inhibitor	HPGD block
CC(C)CCN(CCC(C)C)C(CO)(CO)CO	0%	16%[9.22 µM]	28µM*	6%[10 µM]	x	x
O=C(C[n+]1cccc2ccccc21)c1ccccc1	48%	-14%	u	7%[10 µM]	u	-24%
O=C(NCc1ccc(Cl)cc1)C1CCN(S(=O)(=O)c2cc([N+](=O)[O-])ccc2Cl)CC1	-10%	15%	1.4µM*	-20%[10 µM]	-29	-5%
Cc1ccc(NC(=O)c2ccc([N+](=O)[O-])cc2Cl)nc1	-2%	-24%	-2%	9%[10 µM]	7	-9%
COc1cc(/C=C2\SC(=O)N(Cc3ccc(Cl)cc3)C2=O)cc([N+](=O)[O-])c1O	-6%	31%[9.22 µM]	2.5µM*	-40%[1.9 µM]	x	x
COc1cccc(-n2c(SCC(=O)NCCC3=CCCCC3)nc3n[nH]c(C)c3c2=N)c1	10%	-13%	20µM*	-40%	51	-17%
Cn1cccc1Cc1nnc(SCC(=O)Nc2ccc3c(c2)OCCO3)n1-c1ccc(F)cc1	0%	2%	20µM*	3%[10 µM]	4	0%
O=C(COC(=O)c1ccccc1NS(=O)(=O)c1cc([N+](=O)[O-])ccc1Cl)c1ccccc1	17%	-9%[9.22 µM]	10%	-31%	x	x
O=C(NCc1ccc(Cl)cc1)C1CCN(S(=O)(=O)c2ccccc2)CC1	1%	-1%[9.22 µM]	u	u	x	x
CCN(CC)S(=O)(=O)c1ccc(S(=O)(=O)Nc2cc3c(cc2C(C)=O)OCO3)cc1	x	2%	3.2µM*	13%[10 µM]	-16	x
O=C(O)c1ccc(N[C@@H]2OC[C@@H](O)[C@@H](O)[C@@H]2O)cc1	-3%	-1%	3%	-20%	x	-6%
Clc1ccc(-c2n[nH]c3c2CCC3)c(Cl)c1	1%	-18%	9%	-3%	-2	7.1µM*
Clc1cccc(Nc2ncnc3c2cnn3-c2ccccc2)c1	-1%	22µM*	u	7%[10 µM]	-10	u
Cc1ccc2nc(SCC(=O)NCC3CCCO3)c(C#N)cc2c1 (centres undefined)	13%	18%	5%	-24%[10 µM]	16	6.3µM*
Cc1ccccc1NCc1ccc(O)c2ncccc12	-2%	u	4µM*	-13%[1.9 µM]	-11	-2%
Cc1nc2cnc(OCc3ccccc3)nc2n(C)c1=O	-1%	x	-12%	8%	x	x
CCOC(=O)C1CCCN(C(=O)c2ccc(OCC)cc2)C1 (centres undefined)	5%	-28%	-12%	25%	-15	14µM*
N#Cc1nc(-c2ccco2)oc1NCCCN1CCOCC1	-5%	-1%	u	-22%	109	u
Cc1ccc(C(=O)NC=C(Cl)Cl)cc1	2%	-13%	-4%	3%	u	28µM*
CCOC(=O)N1CCC(NS(=O)(=O)c2ccc(C#N)cc2)CC1	6%	3%[9.22 µM]	x	-11%[10 µM]	x	x
CCC(=O)Nc1cccc(NC(=O)CSc2nnnn2Cc2ccccc2)c1	11%	5%	20µM*	-14%	7	-13%
CCC1=C2CC[C@H]3C(=O)N(CC)C(=O)[C@H]3[C@H]2[C@@]2(Cc3ccccc3)C(=NCC3CC3)OC(=O)N2C1=O	-2%	x	3%	-8%	x	-7%
CCOc1ccc2nc(NC(=O)c3cccnc3)sc2c1	7%	-10%	9%	0%[10 µM]	-108*	-15%
O=C(O)[C@@H](Cc1c[nH]c2ccccc12)C(=O)NO	2%[14.2 µM]	x	-4%[13.5 µM]	-14%[10 µM]	x	-12%
